“And” between values parts separate entries of the source, which are not always exact repeats. Equal entries are not always repeated. Results filed as inconclusive are left out. More than one record can exist for a structure, and the calls need not agree. The source made the active and inactive calls. Unless noted, calls follow the shape of the dose curve; as a rule, active = well fitted curve in the direction sought with a large enough effect in the repeat runs; inconclusive = weak or mixed curves; inactive = no such curve, though single readings can be large; an effect the other way counts as inactive or inconclusive.
Tests used:
[1] = qHTS assay for small molecules that induce genotoxicity in human embryonic kidney cells expressing luciferase-tagged ATAD5 (AID 651632); also: nearly all actives have a fitted effect of over 15% in size
In short: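 Cells were seeded at 2,000 per well, dosed with compound, and incubated 16 hr at 37C in 5% CO2. Luciferase activity was then quantified after a 30 min room-temperature incubation with Amplite.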

[2] = qHTS assay for small molecule agonists of the p53 signaling pathway - cell viability (AID 651633; calls by dose curve; also: nearly all actives have a fitted effect of over 30% in size; also: potency is read from the fitted curve at half-maximal effect)
In short: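 Viability counter-read: CellTiter-Glo luminescence (30 min, room temperature) in the same p53RE-bla plates. These plates had been exposed to compounds for 16 h at 37 C.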

[3] = qHTS assay for small molecules that induce genotoxicity in human embryonic kidney cells expressing luciferase-tagged ATAD5 - cell viability (AID 651634; calls by dose curve; also: nearly all actives have a fitted effect of over 25% in size; also: potency is read from the fitted curve at half-maximal effect)
In short: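 Cells (HEK293T, luciferase-tagged ATAD5) are seeded at 2,000 per well, dosed with compound or DMSO vehicle, and incubated 15.5 hr at 37C and 5% CO2. CellTiter-Fluor is added for 30 min before fluorescence is measured.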

[4] = qHTS assay for small molecule disruptors of the mitochondrial membrane potential - cell viability (AID 720634; calls by dose curve;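 also: human HepG2 liver cancer cells; series mostly up to about 83 µM; nearly all actives have a fitted effect of over 20% in size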)
In short: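 Cytotoxicity was measured by ATP quantitation in HepG2 wells that had first been treated with compound for 1 hr and stained with m-MPI dye; CellTiter-Glo incubation was 30 min at room temperature.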

[5] = qHTS assay for small molecule disruptors of the mitochondrial membrane potential (AID 720635); also: potency is read from the fitted curve at half-maximal effect
In short: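 Mitochondrial membrane potential tracked with Mito-MPS dye, red aggregates (ex 540/em 590 nm) against green monomers (ex 490/em 535 nm). Compound treatment 1 hr at 37C, dye 30 min in HepG2.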

[6] = qHTS assay to test for compound auto fluorescence at 590 nm (red) in HepG2 cells (AID 720674)
In short: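 1 hr compound incubation on HepG2 cells, 37 C, 5% CO2; plate read ex 540 nm / em 590 nm; intensities reported as Rose Bengal sodium equivalents.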

[7] = qHTS assay to test for compound auto fluorescence at 535 nm (green) in HepG2 cells (AID 720675)
[8] = qHTS assay to test for compound auto fluorescence at 460 nm (blue) in HEK293 cells (AID 720678)
In short: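 HEK293 cells (2,000 per well, medium with 10% dialyzed FBS) attached for 4-5 hr at 37C, then received compound and stood overnight at 37C, 5% CO2. Blue fluorescence was read at Ex/Em 405/460 nm and expressed relative to triamterene.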

[9] = qHTS assay to test for compound auto fluorescence at 590 nm (red) in HEK293 cells (AID 720679)
In short: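 HEK293 cells (2,000/well, medium with 10% dialyzed FBS) attached for 4-5 hr at 37C, received 23 nL compound and were incubated overnight at 37C, 5% CO2. Red fluorescence was then read at 540/590nm Ex/Em, referenced to Rose Bengal sodium.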

[10] = qHTS assay to test for compound auto fluorescence at 535 nm (green) in HEK293 cells (AID 720680)
[11] = qHTS assay to test for compound auto fluorescence at 460 nm (blue) in HEK293 cell free culture (AID 720681)
In short: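 Blue fluorescence (Ex 405/Em 460 nm, triamterene-equivalent) was read immediately after pin transfer of compound or DMSO into medium (DMEM, 10% FBS) without cells.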

[12] = qHTS assay to test for compound auto fluorescence at 535 nm (green) in HEK293 cell free culture (AID 720682)
In short: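 Cell-free medium (DMEM, 10% FBS) receives compound or DMSO by pintool. Plate read directly at Ex 485/Em 535 nm. Signal converted to fluorescein equivalency.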

[13] = qHTS assay to test for compound auto fluorescence at 590 nm (red) in HEK293 cell free culture (AID 720683)
In short: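 Red-channel autofluorescence of compounds in culture medium (DMEM, 10% FBS), no cells, measured at 540/590 nm. Rose Bengal sodium is the reference fluorophore for equivalence.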

[14] = qHTS assay to test for compound auto fluorescence at 590 nm (red) in HepG2 cell free culture (AID 720684)
In short: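 No cells present: MEM + 10% FBS only. Compound pinned in, red label read (540/590 nm). Activity = fluorescence equivalent to Rose Bengal sodium.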

[15] = qHTS assay to test for compound auto fluorescence at 460 nm (blue) in HepG2 cell free culture (AID 720685)
In short: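 Cell-free plates of MEM plus 10% FBS received 23 nL compound or DMSO vehicle; blue-channel (405/460 nm) intensity scored against triamterene as reference fluorophore.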

[16] = qHTS assay to test for compound auto fluorescence at 535 nm (green) in HepG2 cell free culture (AID 720686)
[17] = qHTS assay to test for compound auto fluorescence at 460 nm (blue) in HepG2 cells (AID 720687)
In short: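 Blue-channel autofluorescence (Ex/Em 405/460 nm, triamterene-equivalent) was measured after 1 hr compound exposure at 37 C, 5% CO2. Cells were HepG2, plated overnight at 37 C in MEM plus 10% FBS.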

[18] = target: Glucocorticoid receptor (Homo sapiens) (UniProt P04150); assay: qHTS assay to identify small molecule antagonists of the glucocorticoid receptor (GR) signaling pathway (AID 720692; active = well fitted inhibition curve with a large enough effect in the signal ratio in the repeat runs, not every such curve was filed as active; the % refers to the signal ratio; also: potency is read from the fitted curve at half-maximal effect)
In short: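 Antagonism was scored as loss of dexamethasone-driven (5 nM final) reporter signal in HeLa cells bearing a glucocorticoid response element–beta-lactamase construct, after 18 h compound exposure at 37 C and 2 h FRET substrate loading.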

[19] = qHTS assay for small molecule agonists of the p53 signaling pathway (AID 651631; calls by dose curve; also: nearly all actives have a fitted effect of over 15% in size; also: potency is read from the fitted curve at half-maximal effect)
In short: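 p53RE-bla HCT-116 cells; compounds 16 h, 37 °C; LiveBLAzer B/G FRET substrate 2 h RT; fluorescence intensity read-out, qHTS format.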

[20] = target: Glucocorticoid receptor (Homo sapiens) (UniProt P04150); assay: qHTS assay to identify small molecule agonists of the glucocorticoid receptor (GR) signaling pathway (AID 720691; active = well fitted activation curve with a large enough effect in the signal ratio in the repeat runs, not every such curve was filed as active; the % refers to the signal ratio)
In short: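 Steps: seed GR-bla HeLa cells, incubate 4 h at 37 C/5% CO2; pin-transfer DMSO-dissolved compounds; incubate 18 h at 37 C; add LiveBLAzer B/G FRET substrate; after 2 h at room temperature, measure fluorescence.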
% is scaled to controls: 0 for no effect and ±100 for the full control effect.

Chain of Glucocorticoid receptor (Homo sapiens) (P04150 whole entry, looked up): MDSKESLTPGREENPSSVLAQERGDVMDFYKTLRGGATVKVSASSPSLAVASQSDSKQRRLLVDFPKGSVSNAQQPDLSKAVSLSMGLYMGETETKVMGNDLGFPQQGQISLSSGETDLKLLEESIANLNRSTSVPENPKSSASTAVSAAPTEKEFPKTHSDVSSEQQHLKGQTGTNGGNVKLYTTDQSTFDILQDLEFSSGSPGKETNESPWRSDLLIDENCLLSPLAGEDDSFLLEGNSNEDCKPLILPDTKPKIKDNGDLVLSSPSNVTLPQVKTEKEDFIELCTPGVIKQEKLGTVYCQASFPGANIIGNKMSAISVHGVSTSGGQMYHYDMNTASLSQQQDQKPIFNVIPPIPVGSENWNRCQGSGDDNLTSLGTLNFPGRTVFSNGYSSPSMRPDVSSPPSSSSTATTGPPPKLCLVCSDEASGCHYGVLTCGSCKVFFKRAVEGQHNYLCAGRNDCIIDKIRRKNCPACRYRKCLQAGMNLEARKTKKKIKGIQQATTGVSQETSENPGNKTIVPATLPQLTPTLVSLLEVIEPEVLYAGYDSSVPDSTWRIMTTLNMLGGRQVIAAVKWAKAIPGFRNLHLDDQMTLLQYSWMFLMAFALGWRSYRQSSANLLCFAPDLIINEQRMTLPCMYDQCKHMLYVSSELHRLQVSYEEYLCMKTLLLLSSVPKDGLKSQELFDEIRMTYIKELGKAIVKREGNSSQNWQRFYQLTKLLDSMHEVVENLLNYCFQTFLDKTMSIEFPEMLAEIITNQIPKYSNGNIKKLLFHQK

CC1(C)[C@@H](O)CC[C@]2(C)[C@H]3C(=O)C=C4[C@@H]5C[C@@](C)(C(=O)O)CC[C@]5(C)CC[C@@]4(C)[C@]3(C)CC[C@@H]12
inactive: Potency [1] | Potency [3] | Potency [4] | Potency [6] | Potency [7] | Potency [8] | Potency [9] | Potency [10] | Potency [11] | Potency [12] | Potency [13] | Potency [14] | Potency [15] | Potency [16] | Potency [17]
23.7 µM (active) and inactive: Potency [2]
active: Potency [5] 23.7 µM and 67.8 µM | Potency [18] 23.9 µM and 21.3 µM and 43.2 µM

OC1CCCc2ccccc21 (centres undefined)
inactive: Potency [19] | Potency [2] | Potency [3] | Potency [4] | Potency [6] | Potency [9] | Potency [10] | Potency [11] | Potency [12] | Potency [13] | Potency [14] | Potency [15] | Potency [16] | Potency [17]

C=CC(=O)Nc1cc2c(Nc3ccc(F)c(Cl)c3)ncnc2cc1OCCCN1CCOCC1
active: Potency [19] 11.9 µM | Potency [2] 29.8 µM | Potency [3] 10.6 µM | Potency [18] 3.01 µM
inactive: Potency [4] | Potency [6] | Potency [7] | Potency [9] | Potency [10] | Potency [12] | Potency [13] | Potency [14] | Potency [15] | Potency [16] | Potency [17] | Potency [20]

Cc1cc(C(C)(C)C)cc(C)c1CC1=NCCN1
inactive: Potency [19] | Potency [2] | Potency [3] | Potency [4] | fluorescence, % of fluorescein control [7] 0.0648% [at 18.6 µM] | fluorescence, % of triamterene [8] -0.0052% [at 18.6 µM] | fluorescence, % of fluorescent control [9] 0.279% [at 18.6 µM] | fluorescence, % of fluorescein [10] 0.178% [at 18.6 µM] | fluorescence, % of fluorescent control [11] 0.0078% [at 18.6 µM] | activity change [12] 0.0172% [at 18.6 µM, stronger effect = higher value] | fluorescence, % of fluorescent control [13] 0.0411% [at 18.6 µM] | fluorescence, % of fluorescent control [15] 0.411% [at 18.6 µM] | fluorescence, % of fluorescein control [16] -0.0122% [at 18.6 µM] | fluorescence, % of fluorescent control [17] 0.013% [at 18.6 µM] | Potency [20] | Potency [18]

O=C(O)Cc1ccccc1Nc1c(Cl)cccc1Cl
inactive: Potency [19] | Potency [2] | Potency [3] | Potency [6] | Potency [7] | Potency [8] | Potency [9] | Potency [10] | Potency [12] | Potency [13] | Potency [14] | Potency [15] | Potency [16] | Potency [17]

COc1cc2nc(N3CCN(C(=O)c4ccco4)CC3)nc(N)c2cc1OC
inactive: Potency [2] | Potency [4] | Potency [5] | Potency [7] | Potency [8] | Potency [9] | Potency [10] | Potency [11] | Potency [12] | Potency [13] | Potency [14] | Potency [15] | Potency [16] | Potency [17] | Potency [20]
active: Potency [19] 13.3 µM

FC(F)(F)c1cccc(Cl)c1
inactive: Potency [19] | Potency [2] | Potency [3] | Potency [4] | Potency [6] | Potency [8] | Potency [9] | Potency [10] | Potency [12] | Potency [13] | Potency [14] | Potency [16] | Potency [17] | Potency [20] | Potency [18]

Source: PubChem BioAssay (Tox21)
